RecA intein inh: Mtb RecA intein splicing inhibition; inhibition, % (concentration not given with the values); hit rate 0.75% among 290,000; cell-free RecA intein splicing, fluorescence; P9WHJ3; in the data active means inhibition above about 30%
Target sequence (P9WHJ3 whole entry, looked up): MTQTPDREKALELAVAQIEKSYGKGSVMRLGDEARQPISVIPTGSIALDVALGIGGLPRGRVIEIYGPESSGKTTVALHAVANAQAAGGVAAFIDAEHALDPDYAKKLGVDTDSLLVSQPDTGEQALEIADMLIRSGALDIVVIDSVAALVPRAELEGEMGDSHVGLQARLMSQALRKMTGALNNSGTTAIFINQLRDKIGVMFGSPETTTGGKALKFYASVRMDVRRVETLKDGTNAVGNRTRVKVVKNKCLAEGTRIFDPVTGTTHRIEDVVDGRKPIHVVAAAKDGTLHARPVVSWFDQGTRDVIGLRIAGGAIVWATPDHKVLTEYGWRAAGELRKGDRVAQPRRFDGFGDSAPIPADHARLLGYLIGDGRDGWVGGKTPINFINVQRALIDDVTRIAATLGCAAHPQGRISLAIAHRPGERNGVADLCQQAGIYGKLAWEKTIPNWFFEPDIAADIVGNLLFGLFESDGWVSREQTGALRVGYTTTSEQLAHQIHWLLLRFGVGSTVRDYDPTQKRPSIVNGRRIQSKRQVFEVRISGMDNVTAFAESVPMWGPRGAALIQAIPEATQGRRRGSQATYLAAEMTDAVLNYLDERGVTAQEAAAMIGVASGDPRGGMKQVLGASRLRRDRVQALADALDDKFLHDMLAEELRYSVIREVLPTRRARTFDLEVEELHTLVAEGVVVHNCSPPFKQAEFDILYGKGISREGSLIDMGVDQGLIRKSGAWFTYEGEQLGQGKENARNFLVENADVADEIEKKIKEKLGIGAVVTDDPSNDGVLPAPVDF
ugtP null kill: growth inhibition of S. aureus ugtP deletion strain. hit rate 0.54% among 330,000. S. aureus RN4220 ugtP deletion, OD600 growth, 16 h. growth inhibition, % (test concentration not listed); in the data active means growth inhibition above about 68%
Mtb hypoxia inh: reduces hypoxia-regulated biosensor signal in M. tuberculosis; M. tuberculosis hypoxia-regulated fluorescent reporter, fluorescence; fluorescence inhibition, % (no concentration beside the values); hit rate 0.1% among 300,000; in the data active means fluorescence inhibition mostly above about 23%, no sharp cut-off; inactive means mostly below about 17%
BJeLR lethal: kills HRASV12-expressing BJeLR cells; BJeLR (HRASV12) viability, CellTiter-Glo ATP luminescence, 48 h; inhibition, % (concentration not given with the values); hit rate 0.17% among 300,000; AID 1554; in the data active means inhibition above about 50%
Sa RN4220 lethal: kills Staphylococcus aureus RN4220; S. aureus RN4220 growth, OD600, 16 h; inhibition, % (test concentration not listed); hit rate 0.33% among 330,000; AID 1259311; in the data active means inhibition above about 85%
CCHF vOTU inh-1: CCHFV vOTU protease inhibition; AID 651958; inhibition, % at 11.5 µM; Pep-AMC fluorescence; hit rate 0.55% among 370,000
CCHF vOTU inh-2: CCHFV vOTU protease inhibition, confirmation | shares compounds with CCHF vOTU inh-1 | inhibition, % at 11.5 µM | hit rate 17% among 1,900 | AID 686976 | Recombinant CCHFV vOTU, Pep-AMC fluorescence
Of the large screens only hits and unclear results are named; the others gave an inactive call (follow-up assays come after a bar, where shown). Compounds with a hit are over-represented: about 1.6% of the library has one in this group of screens. Unless noted, no stated cut-off is given here; in the data, active means inhibition above about 30%; inactive means the rest.

O=C(NC(c1ccc(F)cc1)c1ccc2ccccc2n1)C1CCN(CCOc2ccc(F)cc2)CC1 (configuration not stated)	CCHF vOTU inh-1 31.7 (no result: RecA intein inh, ugtP null kill, Mtb hypoxia inh, BJeLR lethal, Sa RN4220 lethal) | CCHF vOTU inh-2 inactive
CCCN(CC(=O)Nc1ccccc1C)C(=O)C1CCN(S(=O)(=O)c2ccc3c(c2)OCCO3)CC1	CCHF vOTU inh-1 35.1 (no result: RecA intein inh, BJeLR lethal) | CCHF vOTU inh-2 inactive
CC(C)(C)OC(=O)NCCCCC(NC(=O)c1[nH]cnc1C(=O)Nc1ccccc1)C(=O)OC(C)(C)C (configuration not stated)	none (no result: RecA intein inh, BJeLR lethal, CCHF vOTU inh-1)
CCN1CC2C3C(=O)N(Cc4ccccc4)C(=O)C3[C@](C)(C1=O)N2C(=O)c1ccc(Br)cc1 (some centres not stated)	none (no result: RecA intein inh, BJeLR lethal, CCHF vOTU inh-1)
O=C1Cc2ccccc2C(=O)N1	CCHF vOTU inh-1 115.8 (no result: RecA intein inh, ugtP null kill, Mtb hypoxia inh, BJeLR lethal, Sa RN4220 lethal) | CCHF vOTU inh-2 93.8
Cn1c(-c2ccc3nc(N)sc3c2)nc2cc(N)ccc21	CCHF vOTU inh-1 34.2 | CCHF vOTU inh-2 inactive
OC(c1ccc(Cl)c(F)c1)c1ncc(-c2cccc(C(F)(F)F)c2)[nH]1 (configuration not stated)	CCHF vOTU inh-1 36 (no result: RecA intein inh, ugtP null kill, Mtb hypoxia inh, BJeLR lethal, Sa RN4220 lethal) | CCHF vOTU inh-2 inactive
Cc1ccccc1-c1nc(CS(=O)(=O)CC(=O)NCCc2ccccc2)c(C)o1	CCHF vOTU inh-1 39.1 | CCHF vOTU inh-2 inactive
O=C(N=C1SC2CS(=O)(=O)CC2N1c1ccc(Br)cc1Cl)C1CC1 (configuration not stated)	CCHF vOTU inh-1 34 | CCHF vOTU inh-2 inactive
O=C(Nc1ccccc1Cl)c1c(F)c(F)c(F)c(F)c1F	none
c1ccc(-c2ccc3[nH]ccc3c2)cc1	none (no result: RecA intein inh, BJeLR lethal)
CC1=C(C(=O)N2CCOCC2)CC(CC(=O)NCCCN(C)C)C(=O)N1Cc1ccc(F)cc1 (configuration not stated)	CCHF vOTU inh-1 37 (no result: RecA intein inh, ugtP null kill, Mtb hypoxia inh, BJeLR lethal, Sa RN4220 lethal) | CCHF vOTU inh-2 inactive
C=CCn1c(COc2ccc(C)cc2)nnc1SCC(=O)c1ccc(-c2ccccc2)cc1	CCHF vOTU inh-1 29.8 (no result: RecA intein inh, ugtP null kill, Mtb hypoxia inh, BJeLR lethal, Sa RN4220 lethal) | CCHF vOTU inh-2 inactive
CC(C)C[C@H]1CN([C@@H](Cc2ccc(O)cc2)CN2CCC[C@@H]2CN2C(=S)NC[C@@H]2Cc2ccccc2)C(=S)N1CC1CCCCCC1	none (no result: RecA intein inh, ugtP null kill, Mtb hypoxia inh, BJeLR lethal, Sa RN4220 lethal)
Cc1cccc(C)c1NC(=S)NC(=O)CCc1ccccc1	none
O=[N+]([O-])c1cc(S(=O)(=O)c2ccc(O)c([N+](=O)[O-])c2)ccc1O	CCHF vOTU inh-1 43 | CCHF vOTU inh-2 inactive
CC(C)CC(CN=[N+]=[N-])N1CCN(Cc2ccccc2)CCC1=O (configuration not stated)	none (no result: RecA intein inh, BJeLR lethal, CCHF vOTU inh-1)
CCOC(=O)C1=C(COC(=O)c2ccc([N+](=O)[O-])s2)NC(=O)NC1C (configuration not stated)	CCHF vOTU inh-1 100 (no result: RecA intein inh, BJeLR lethal) | CCHF vOTU inh-2 76
Nc1cccc2c(O)cc(S(=O)(=O)O)cc12	none (no result: RecA intein inh, BJeLR lethal, CCHF vOTU inh-1)
CCCC(C#Cc1cc(OC)cc(OC)c1)=C1c2ccccc2C(=O)N1c1ccccc1	none (no result: RecA intein inh, BJeLR lethal, CCHF vOTU inh-1)
COc1ccc(OC)c(NC(=O)COC(=O)C=Cc2ccc(Cl)cc2)c1	none (no result: RecA intein inh, BJeLR lethal, CCHF vOTU inh-1)
CC1CN(C(C)CO)C(=O)c2cccc(NC(=O)CCC(F)(F)F)c2OC1CN(C)S(=O)(=O)c1cccs1 (configuration not stated)	none (no result: RecA intein inh, BJeLR lethal, CCHF vOTU inh-1)
CC1CN(C(C)CO)C(=O)c2cccc(NC(=O)Nc3ccc(C(F)(F)F)cc3)c2OC1CN(C)S(=O)(=O)c1cn(C)cn1 (configuration not stated)	none (no result: RecA intein inh, BJeLR lethal, CCHF vOTU inh-1)
Cc1ccc(NC(=O)/C=C/c2cccc(C(F)(F)F)c2)cc1	none
CC(C)C[C@H]1CN([C@@H](Cc2ccc(O)cc2)CN2CCCC2CN2C(=S)NC[C@@H]2Cc2ccccc2)C(=S)N1CC1CCCCC1 (some centres not stated)	CCHF vOTU inh-1 30 (no result: RecA intein inh, ugtP null kill, Mtb hypoxia inh, BJeLR lethal, Sa RN4220 lethal) | CCHF vOTU inh-2 inactive
COc1cc(C(c2c(C)[nH]n(-c3ccccc3)c2=O)c2c(C)[nH]n(-c3ccccc3)c2=O)cc(OC)c1OC	RecA intein inh 97.8, CCHF vOTU inh-1 80.3 | CCHF vOTU inh-2 inactive
CCOC(=O)C1=C(COC(=O)c2ccc3ccccc3c2O)NC(=O)NC1C (configuration not stated)	CCHF vOTU inh-1 36 (no result: RecA intein inh, BJeLR lethal) | CCHF vOTU inh-2 inactive
CC1CC2C3CCC4=CC(=O)C=C[C@]4(C)[C@@]3(F)C(O)C[C@]2(C)[C@@]1(O)C(=O)COP(=O)(O)O (some centres not stated)	none (no result: RecA intein inh, BJeLR lethal, CCHF vOTU inh-1)
CC(Cl)C(=O)N1c2ccccc2CCc2ccccc21 (configuration not stated)	none
COc1cc(C=Nn2c(SC)nnc(C(C)(C)C)c2=O)ccc1O	none (no result: RecA intein inh, BJeLR lethal, CCHF vOTU inh-1)
O=C(NC(Cc1ccccc1)C(=O)OCc1ccccc1)c1nc[nH]c1C(=O)NC(Cc1ccccc1)C(=O)OCc1ccccc1 (configuration not stated)	none (no result: RecA intein inh, BJeLR lethal, CCHF vOTU inh-1)
FC(F)(F)c1cc(CO[C@@H]2CCCN[C@@H]2c2ccccc2)cc(C(F)(F)F)c1	CCHF vOTU inh-1 33.4 (no result: RecA intein inh, ugtP null kill, Mtb hypoxia inh, BJeLR lethal, Sa RN4220 lethal) | CCHF vOTU inh-2 inactive
N#C/C(=C\c1ccccc1[N+](=O)[O-])C(=O)NCc1ccccc1	none
N#Cc1ccccc1CSc1nc2ccsc2c(=O)n1Cc1ccccn1	none
